# Measured values reported in the supplement of paper PMC8728848.
# This is one part of a sample in which the strongest signals are shown more often than they occur.
# B1: Pwp5 ND (Candida glabrata) (protein)
# chain: MGSSHHHHHHSSGLVPRGSHMASANPVPLTNVCYFPEEYPRQAGFRAITAGLASTILQGSVDELLNYSGLSSLTTQQTTTTTPNFQLPTLPLPTNVYGLTVVPLYLLVQLQGYFVPPVSGQYTFSLENTNDAAIIFFGNPSAFPCGDLSAWPQASADDITVTDGTFPSRTLFLKAGVAYPMRISYYNSLGSGNLAVSFTDPGGTKRTNWNGYIWRYNSCSTCTYT
# Key:
# Experiment in all cases: glycan array binding signal (z-score within array); higher = stronger binding
# Settings in all cases: glycan notation: IUPAC condensed, linker removed
# [1] = target: Fuc(a1-2)Gal(b1-3)GalNAc(b1-4)[Neu5Ac(a2-3)]Gal(b1-4)Glc
# Outline: (§1)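 Glycan array binding is given as a within-array Z-score, which can be read as non-binding when negative. The arrays, 3228 of them, came from the Consortium for Functional Glycomics database and were retained only where the protein sequence was available. Z-scores were averaged across arrays of the same protein sequence at different concentrations or buffers and across linkers.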
# [2] = target: Fuc(a1-2)Gal(b1-3)GlcNAc6S
# Outline: as §1
# [3] = target: Fuc(a1-2)Gal(b1-3)[Fuc(a1-4)]GlcNAc
# Outline: as §1
# [4] = target: Fuc(a1-2)Gal(b1-4)GlcNAc(b1-2)[Fuc(a1-2)Gal(b1-4)GlcNAc(b1-4)]Man(a1-3)[Fuc(a1-2)Gal(b1-4)GlcNAc(b1-2)Man(a1-6)]Man(b1-4)GlcNAc(b1-4)GlcNAc
# Outline: as §1
# [5] = target: Fuc(a1-2)Gal(b1-4)GlcNAc(b1-6)GalNAc
# Outline: as §1
# [6] = target: Fuc(a1-2)Gal6S(b1-4)Glc6S
# Outline: as §1
# [7] = target: Fuc(a1-2)[Gal(a1-3)]Gal(b1-4)GlcNAc(b1-2)Man(a1-3)[Fuc(a1-2)[Gal(a1-3)]Gal(b1-4)GlcNAc(b1-2)Man(a1-6)]Man(b1-4)GlcNAc(b1-4)[Fuc(a1-6)]GlcNAc
# Outline: as §1
# [8] = target: Fuc(a1-2)[Gal(a1-3)]Gal(b1-4)GlcNAc(b1-3)[Fuc(a1-2)[Gal(a1-3)]Gal(b1-4)GlcNAc(b1-6)]GalNAc
# Outline: as §1
# [9] = target: Fuc(a1-2)[Gal(a1-3)]Gal(b1-4)GlcNAc(b1-6)GalNAc
# Outline: as §1
# [10] = target: Fuc(a1-2)[Gal(a1-3)]Gal(b1-4)[Fuc(a1-3)]Glc
# Outline: as §1
# [11] = target: Fuc(a1-2)[GalNAc(a1-3)]Gal(b1-3)GlcNAc(b1-3)GalNAc
# Outline: as §1
# [12] = target: Fuc(a1-2)[GalNAc(a1-3)]Gal(b1-4)[Fuc(a1-3)]GlcNAc
# Outline: as §1
# [13] = target: Fuc(a1-2)[GalNAc(a1-3)]Gal(b1-4)[Fuc(a1-3)]GlcNAc(b1-3)GalNAc
# Outline: as §1
# [14] = target: Fuc(a1-3)[Gal(b1-4)]Glc6S
# Outline: as §1
# [15] = target: Fuc(a1-3)[Gal(b1-4)]GlcNAc(b1-2)Man(a1-3)[Fuc(a1-3)[Gal(b1-4)]GlcNAc(b1-2)Man(a1-6)]Man(b1-4)GlcNAc(b1-4)GlcNAc
# Outline: as §1
# [16] = target: Gal(a1-3)Gal
# Outline: as §1
# [17] = target: Gal(a1-3)Gal(b1-3)GlcNAc(b1-6)GalNAc
# Outline: as §1
# [18] = target: Gal(b1-3)GalNAc
# Outline: as §1
# [19] = target: Gal(b1-3)GalNAc(b1-3)Gal(a1-4)Gal(b1-4)Glc
# Outline: as §1
# [20] = target: Gal(b1-3)GalNAc(b1-4)[Neu5Ac(a2-3)]Gal(b1-4)Glc
# Outline: as §1
# [21] = target: Gal(b1-3)GlcNAc(a1-3)Gal(b1-4)GlcNAc
# Outline: as §1
# [22] = target: Gal(b1-3)GlcNAc(b1-3)Gal(b1-4)Glc
# Outline: as §1
# [23] = target: Gal(b1-3)GlcNAc(b1-3)Gal(b1-4)GlcNAc(b1-6)[Gal(b1-3)GlcNAc(b1-3)]Gal(b1-4)Glc
# Outline: as §1
# [24] = target: Gal(b1-3)GlcNAc(b1-3)GalNAc
# Outline: as §1
# [25] = target: Gal(b1-3)[Fuc(a1-4)]GlcNAc(b1-3)Gal(b1-4)[Fuc(a1-3)]GlcNAc
# Outline: as §1
# [26] = target: Gal(b1-4)Glc
# Outline: as §1
# [27] = target: Gal(b1-4)GlcNAc(b1-2)Man(a1-3)[Gal(b1-4)GlcNAc(b1-2)Man(a1-6)]Man(b1-4)GlcNAc(b1-4)GlcNAc
# Outline: as §1
# [28] = target: Gal(b1-4)GlcNAc(b1-2)Man(a1-3)[Gal(b1-4)GlcNAc(b1-2)Man(a1-6)][Gal(b1-4)GlcNAc(b1-4)]Man(b1-4)GlcNAc(b1-4)[Fuc(a1-6)]GlcNAc
# Outline: as §1
# [29] = target: Gal(b1-4)GlcNAc(b1-2)Man(a1-6)Man(b1-4)GlcNAc(b1-4)GlcNAc
# Outline: as §1
# [30] = target: Gal(b1-4)GlcNAc(b1-3)Gal(b1-4)GlcNAc(b1-3)Gal(b1-4)GlcNAc
# Outline: as §1
binder,measurement,setting,value
B1,glycan array binding signal (z-score),[1],-0.235
same,glycan array binding signal (z-score),[2],-0.214
same,glycan array binding signal (z-score),[3],0.311
same,glycan array binding signal (z-score),[4],2.82
same,glycan array binding signal (z-score),[5],3.91
same,glycan array binding signal (z-score),[6],2.41
same,glycan array binding signal (z-score),[7],0.284
same,glycan array binding signal (z-score),[8],-0.58
same,glycan array binding signal (z-score),[9],0.176
same,glycan array binding signal (z-score),[10],-0.527
same,glycan array binding signal (z-score),[11],0.59
same,glycan array binding signal (z-score),[12],-0.827
same,glycan array binding signal (z-score),[13],-0.156
same,glycan array binding signal (z-score),[14],3.45
same,glycan array binding signal (z-score),[15],1.55
same,glycan array binding signal (z-score),[16],-0.029
same,glycan array binding signal (z-score),[17],-0.579
same,glycan array binding signal (z-score),[18],-0.212
same,glycan array binding signal (z-score),[19],3.41
same,glycan array binding signal (z-score),[20],-0.51
same,glycan array binding signal (z-score),[21],-0.125
same,glycan array binding signal (z-score),[22],-0.276
same,glycan array binding signal (z-score),[23],-0.519
same,glycan array binding signal (z-score),[24],-0.596
same,glycan array binding signal (z-score),[25],0.251
same,glycan array binding signal (z-score),[26],-0.548
same,glycan array binding signal (z-score),[27],-0.247
same,glycan array binding signal (z-score),[28],-0.557
same,glycan array binding signal (z-score),[29],0.775
same,glycan array binding signal (z-score),[30],-0.555
